Mdm2-MdmX inh = inhibitors of human Mdm2-MdmX association, primary screen, cell-based, luminescence, split luciferase, SaOS-2, uHTS. Protein Mdm4 (Homo sapiens) + E3 ubiquitin-protein ligase Mdm2 (Homo sapiens), …. SaOS-2 split-luciferase Mdm2/MdmX complementation. inhibition, % at 8 µM. 3% of 330,000 active. AID 485346, 2010;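 active = inhibition of at least 50% at 8 µM in the primary screen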
Target sequence (O15151 whole entry, looked up): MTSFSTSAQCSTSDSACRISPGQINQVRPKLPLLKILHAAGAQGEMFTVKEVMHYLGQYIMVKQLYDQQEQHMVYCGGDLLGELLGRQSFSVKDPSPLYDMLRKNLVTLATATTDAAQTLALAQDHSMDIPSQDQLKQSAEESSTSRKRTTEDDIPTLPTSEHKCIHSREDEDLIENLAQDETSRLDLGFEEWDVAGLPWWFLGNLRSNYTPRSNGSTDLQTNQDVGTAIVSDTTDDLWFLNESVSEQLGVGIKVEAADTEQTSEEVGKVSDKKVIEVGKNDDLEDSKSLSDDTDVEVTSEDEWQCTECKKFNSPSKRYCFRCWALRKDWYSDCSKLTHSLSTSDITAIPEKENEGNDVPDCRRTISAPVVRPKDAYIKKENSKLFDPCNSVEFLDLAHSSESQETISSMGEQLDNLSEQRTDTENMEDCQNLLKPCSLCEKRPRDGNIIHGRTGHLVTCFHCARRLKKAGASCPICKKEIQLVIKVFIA
Target sequence (Q00987 whole entry, looked up): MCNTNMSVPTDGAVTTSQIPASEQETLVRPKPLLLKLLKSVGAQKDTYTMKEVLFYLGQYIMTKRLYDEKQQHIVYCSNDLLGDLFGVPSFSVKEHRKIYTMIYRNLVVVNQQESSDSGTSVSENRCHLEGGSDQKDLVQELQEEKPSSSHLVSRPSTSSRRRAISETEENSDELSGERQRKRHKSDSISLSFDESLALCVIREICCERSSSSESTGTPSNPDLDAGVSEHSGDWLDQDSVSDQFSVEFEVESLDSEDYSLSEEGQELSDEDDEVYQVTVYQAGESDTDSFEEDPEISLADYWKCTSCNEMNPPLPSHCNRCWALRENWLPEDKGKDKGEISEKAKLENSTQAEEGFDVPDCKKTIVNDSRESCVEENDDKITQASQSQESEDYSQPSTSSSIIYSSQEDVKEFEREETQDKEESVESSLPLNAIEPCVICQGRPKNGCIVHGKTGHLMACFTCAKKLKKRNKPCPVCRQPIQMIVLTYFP
CSC inhib = cancer stem cell viability inhibitors, primary screen, luminescence; inhibition, % at 7.5 µM; cancer stem cell-like cells viability; 1.1% of 300,000 active; in the data active = inhibition above about 75%; tested in HMLE shEcad cells
Jurkat NFkB inh = inhibitors of induced NF-kB luciferase reporter, primary screen, TCR NF-kB activation inhibitor project, cell-based, luminescence, uHTS. AID 435003, 2010. Jurkat, PMA/ionomycin-induced NF-kB luciferase reporter. 0.53% of 330,000 active. inhibition, % at 4 µM; in the data active = inhibition above about 50%
Gli-Sufu antag = Gli-Sufu pathway antagonists, primary screen, luciferase luminescence, Sufu-KO-LIGHT cells, uHTS. Sufu-KO-LIGHT fibroblasts, Gli luciferase reporter luminescence. inhibition, % at 5 µM. 0.74% of 340,000 active;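 active = inhibition above about 55%, limit read from the data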
697 NFkB inh = inhibitors of PMA/ionomycin-induced NF-kB reporter, 697 cells, primary screen, B-cell NF-kB inhibitor project, cell-based, luminescence, uHTS; 697 B-cell NF-kB luciferase reporter, 16 h; inhibition, % at 4 µM; 0.33% of 330,000 active; AID 435022, 2010; in the data active = inhibition above about 35%
aSyn 5UTR inh = MLPCN primary screen, SNCA 5' untranslated region; 0.82% of 300,000 active; alpha-synuclein 5'UTR reporter, inhibitor activity; inhibition, % (tested at 7.5 µM); in the data active = inhibition above about 60%;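 note: H4 neuroglioblastoma cells stably carrying SNCA 5'UTR luciferase fusion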
Jurkat NFkB conf = PMA/ionomycin-induced NF-kB reporter inhibitors, Jurkat retest, confirmation, T-cell NF-kB inhibitor project, cell-based, luminescence, single concentration; shares compounds with Jurkat NFkB inh; Jurkat NF-kB luciferase, 16 h; 27% of 2,700 active; inhibition, % at 4 µM;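 active = inhibition reaching about 45% at 4 µM in either replicate, limit read from the data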
697 NFkB conf = PMA/ionomycin-induced NF-kB reporter inhibitors, 697 retest, confirmation, B-cell NF-kB inhibitor project, cell-based, luminescence, single concentration | shares compounds with 697 NFkB inh | 35% of 2,000 active | inhibition, % at 4 µM | AID 449746, 2010 | 697 B-cell NF-kB luciferase, 16 h; in the data active = inhibition mostly above about 28%, no sharp cut-off; inactive = mostly below about 22%
Mdm2 MdmX conf = Mdm2-MdmX complex disruptors, retested hits, confirmation, luminescence, single concentration; shares compounds with Mdm2-MdmX inh; Mdm2-MdmX binding, luminescent assay; inhibition, % at 8 µM; 55% of 10,000 active; AID 489028, 2010; in the data active = inhibition above about 40%
FLuc counter = full-length luciferase signal inhibition, confirmation, counter-screen for Mdm2/MdmX interaction inhibitor project, cell-based, single concentration, SaOS-2; 77% of 6,200 active; inhibition, % at 8 µM; SaOS-2 full-length luciferase counterscreen, luminescence; shares compounds with Mdm2-MdmX inh; AID 504607, 2011;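 active = mean inhibition at 8 µM reaching about 37%, which flags the compound as non-specific, limit read from the data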;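 note: p53-null SaOS-2 cells with luciferase driven by a doxycycline-inducible promoter; compound on cells about two nights before reading with doxycycline added after day one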
Numbers stand for hits; i = inactive; ? = inconclusive; nt = no result given. Only some compounds are listed: those with a hit (about 4.5% of all), similar ones and a draw of the others.

SMILES	Mdm2-MdmX inh	CSC inhib	Jurkat NFkB inh	Gli-Sufu antag	697 NFkB inh	aSyn 5UTR inh	Jurkat NFkB conf	Mdm2 MdmX conf	FLuc counter	others
CCOC(=O)C1(CCOc2ccccc2)CCN(Cc2ccc(C)s2)CC1	i	i	i	i	i	i	nt	nt	nt
Cn1cccc1/C=C1/C(=O)NC(=S)N(Cc2ccc(F)cc2)C1=O	i	?	i	i	i	i	nt	nt	nt
CC(=O)O[C@@]12CO[C@@H]1C[C@@H](O)[C@@]1(C)C(=O)[C@H](O)C3=C(C)[C@@H](OC(=O)[C@H](O)[C@@H](NC(=O)c4ccccc4)c4ccccc4)C[C@@](O)([C@@H](OC(=O)c4ccccc4)C12)C3(C)C (some centres undefined)	51	i	65	i	i	113	65	61	48
Nc1ccccc1C(=O)OCCOc1ccccc1	i	i	i	i	i	nt	i	nt	nt	697 NFkB conf=i
Cn1ncnc2c(=O)n(C)c(=O)nc1-2	92	176	55	94	i	98	99	84	i
CC/C=C/CC(=O)N[C@@H](c1ccccc1)[C@@H](O)C(=O)O[C@H]1C[C@@]2(O)[C@@H](OC(=O)c3ccccc3)C3[C@](C)(C(=O)[C@H](OC(C)=O)C(=C1C)C2(C)C)[C@@H](O)C[C@H]1OC[C@@]31OC(C)=O (some centres undefined)	69	i	66	i	i	77	63	67	48
CCC(C)C(=O)N[C@@H](c1ccccc1)[C@@H](O)C(=O)O[C@H]1C[C@@]2(O)[C@@H](OC(=O)c3ccccc3)C3[C@](C)(C(=O)[C@H](OC(C)=O)C(=C1C)C2(C)C)[C@@H](O)C[C@H]1OC[C@@]31OC(C)=O (some centres undefined)	62	i	72	i	i	103	68	66	39
CC1=CC(=C2C(=O)NC(=S)NC2=O)C=C(C(F)(F)F)N1CCc1ccccc1	i	i	50	nt	i	i	i	nt	nt
COC1=CC(=O)[C@]2(C=C1OC)OC[C@@H]1Oc3c(ccc4c3C=CC(C)(C)O4)C(=O)[C@@H]12	i	i	52	85	78	nt	74	nt	nt	697 NFkB conf=87
COC(=O)C[C@]1(C(=O)OC)CN(C#N)N(c2ccc(Cl)cc2)C12c1ccccc1-c1ccccc12	99	i	97	i	i	96	77	i	nt
CC1=CC(=C2C(=O)NC(=S)NC2=O)C=C(C(F)(F)F)N1Cc1ccccc1	i	i	70	i	i	113	i	nt	nt
CC(C)(C)n1cc(C(=O)c2ccc3ccccc3c2O)cn1	i	i	i	i	i	i	i	nt	nt	697 NFkB conf=i
CCN1CCC(N(C)C2CCCCC2)CC1	i	i	i	i	i	i	nt	nt	nt
Cc1ccccc1-n1c(O)c(/C=C2/C(c3ccccc3)=Nc3ccccc32)c(=O)[nH]c1=O	57	i	53	i	i	i	i	63	66
c1cc(OCCN2CC2)ccn1	nt	nt	nt	i	nt	nt	nt	nt	nt
CN(C(=O)Oc1cccc2ccccc12)C1C=CCC1 (centres undefined)	nt	nt	nt	i	nt	nt	nt	nt	nt
O=C1NC(=O)C(C2CCCCCC2)C(=O)N1	nt	nt	nt	i	nt	nt	nt	nt	nt
